Here are results for one molecule from PubChem BioAssay AID623989 (Broad Institute, 2012).

This assay deals with Glycogen synthase kinase-3 beta (Homo sapiens) (UniProt P49841). The assay is described as follows: inhibition of human GSK3B activity – biochemical, microfluidics, dry powder samples, set 2, dose response (AID 623989). To be noted: recombinant GST-GSK3beta, Caliper mobility-shift peptide conversion, 60 min; series mostly up to 35 µM.

Potency and affinity values are given separately. Records with an inconclusive call do not appear. Where a call stands in place of a potency, no number is given. Calls of active or inactive are those of the source.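 The calls were made as follows: active = curve fit gives half-maximal inhibition potency at or below twice the top tested dose in every run; inconclusive = runs disagree, flat partial inhibition, or poor curve fit; inactive = inactive in every run, flat, reversed or weak.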

Sequence of Glycogen synthase kinase-3 beta (Homo sapiens) (P49841 whole entry, looked up): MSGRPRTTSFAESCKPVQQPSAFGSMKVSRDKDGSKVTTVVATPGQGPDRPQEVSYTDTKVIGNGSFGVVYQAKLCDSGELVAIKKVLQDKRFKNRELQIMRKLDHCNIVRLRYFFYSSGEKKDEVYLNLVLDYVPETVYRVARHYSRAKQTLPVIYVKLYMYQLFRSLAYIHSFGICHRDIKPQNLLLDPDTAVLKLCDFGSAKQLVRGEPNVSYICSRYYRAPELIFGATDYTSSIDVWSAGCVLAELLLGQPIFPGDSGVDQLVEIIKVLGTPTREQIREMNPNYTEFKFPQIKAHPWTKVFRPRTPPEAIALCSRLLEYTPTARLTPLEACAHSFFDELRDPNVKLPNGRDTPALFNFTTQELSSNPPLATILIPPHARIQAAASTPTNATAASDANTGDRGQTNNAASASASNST

In the case of `COc1cc(C(=O)N2CCN(c3ccccn3)CC2)cc(OC)c1OC`, the result was inactive.
